Results on 84 molecules are retold here after PubChem BioAssay AID720648 (The Scripps Research Institute Molecular Screening Center, 2013).

The whole screen tested about 370,000 compounds, of which about 3,100 (0.84%) were called active. Only a selection was taken, and actives are over-represented in it overall. A number with no mark means an inactive call.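 Rule for the calls: active = inhibition above the mean of compounds lying between control limits plus 3 SD, set per campaign (cut at about 8.5% in these data); inactive = the rest.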

For this experiment, the target named is Disintegrin and metalloproteinase domain-containing protein 17 (Homo sapiens) (UniProt P78536). In words: ADAM17 inhibitors, primary screen, biochemical, QFRET (AID 720648).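 Note: 0% = DMSO-only wells as the low control.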 Conditions: recombinant ADAM17, EDANS/DABCYL FRET peptide cleavage; at 6.95 µM; hits give high values.
Disintegrin and metalloproteinase domain-containing protein 17 (Homo sapiens), sequence (P78536 215-824 limits assumed): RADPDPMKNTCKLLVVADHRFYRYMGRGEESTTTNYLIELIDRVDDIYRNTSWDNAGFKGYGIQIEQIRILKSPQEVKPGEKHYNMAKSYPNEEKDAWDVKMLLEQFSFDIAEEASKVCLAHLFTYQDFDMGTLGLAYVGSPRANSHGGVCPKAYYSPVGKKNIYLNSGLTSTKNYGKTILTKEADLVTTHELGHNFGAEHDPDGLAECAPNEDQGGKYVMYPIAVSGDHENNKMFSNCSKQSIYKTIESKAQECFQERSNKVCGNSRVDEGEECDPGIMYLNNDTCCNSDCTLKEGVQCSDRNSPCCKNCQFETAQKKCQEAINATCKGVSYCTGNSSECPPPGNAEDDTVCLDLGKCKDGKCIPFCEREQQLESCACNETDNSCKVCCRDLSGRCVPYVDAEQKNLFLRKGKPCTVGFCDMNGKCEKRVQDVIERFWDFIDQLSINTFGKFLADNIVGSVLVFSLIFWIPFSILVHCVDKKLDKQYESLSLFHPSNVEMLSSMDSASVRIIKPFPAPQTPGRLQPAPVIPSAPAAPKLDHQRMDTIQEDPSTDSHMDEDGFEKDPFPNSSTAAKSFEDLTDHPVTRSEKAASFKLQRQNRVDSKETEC
Consider `c1coc(CCNc2ncnc3ccc(-c4ccc5c(c4)OCO5)cc23)c1`, for which the inhibition is -61.9%.
Take `O=C(C(=O)N1CCC(CNS(=O)(=O)Cc2ccccc2)CC1)c1cc2ccccc2o1`: the inhibition is -3.01%.
Regarding `COc1ccc(CN2C/C(=C/c3ccccc3)N3C(=O)C[C@@H](c4ccccc4)N=C23)c(OC)c1`, the inhibition is 4.01%.
With `N#Cc1ccc(OC[C@@H](O)CN2CCC(C(O)(c3ccccc3)c3ccccc3)CC2)c(F)c1`, the inhibition is 0.92%.
The same measure for `COc1ccc(C(C(=O)NC2CCCCC2)N(C(=O)CCl)c2ccccc2Cl)cc1` (centres undefined): -0.76%; for `O=C(CC1SC(=Nc2ccccc2)N(Cc2ccccn2)C1=O)Nc1cccc(Cl)c1` (centres undefined): 9.62% (active); for `COc1ccc(C2(c3ccc(OC)cc3)NC(=O)N(CC(=O)Nc3cc(C)on3)C2=O)cc1`: 2.54%.
For `NNC(=O)C1CCCn2c1nc1sc3c(c1c2=O)CCCC3` (centres undefined), the inhibition was 11.2% (active).
Take `CCN1C(=O)C(CC(=O)Nc2cc(C)ccc2C)SC1=Nc1ccc(S(N)(=O)=O)cc1` (centres undefined): the inhibition is 9.07% (active).
For the molecule `C=CC[C@@H](Cc1ccc(F)cc1)C(=O)OC[C@H]1CCCN1C(=O)[C@H](CC=C)CC(=O)N(CCO)Cc1ccccc1`, the inhibition is 1.4%.
The same measure for `Cn1nc(C(F)(F)F)c(C(=O)Nc2cccc(C(F)(F)F)c2)c1SCc1ccc(Cl)cc1`: 19.8% (active); for `O=C1[C@H]2[C@@H](c3ccc(Cl)cc3)N3C(=O)N(c4cccc(F)c4)C(=O)[C@@]3(Cc3ccccc3)[C@H]2C(=O)N1C1CCCCC1`: -3.52%; for `CCOC(=O)[C@]12CCCC=C1N(CCCOC)C(=O)[C@@H]2CC(=O)N1CCOCC1`: 2.05%.
As for `Cc1cc(=O)[nH]c(SCC(=O)Nc2ccc(Cl)cc2C)n1`, the inhibition was 3.04%.
With `CCCCC(=O)N[C@@H]1CC[C@@]23CCCN2C(=O)CCC[C@H]3[C@H]1C`, the inhibition was -6.42%.
For the molecule `O=C(CSc1nc2[nH]c(=O)[nH]c(=O)c2s1)Nc1cccc(F)c1`, the inhibition was -3.92%.
On to `O=C(CSc1nc2ccc(Nc3nc(N4CCOCC4)nc(N4CCOCC4)n3)cc2s1)NCc1ccco1`, for which the inhibition was -1.45%.
On to `C=CCC[C@@H](Cc1ccc(F)cc1)C(=O)O[C@H](CNC(=O)[C@H](CC=C)CC(=O)N(CCO)Cc1ccccc1)c1ccccc1`, for which the inhibition is 13.4% (active).
`COc1ccc([N+](=O)[O-])cc1NCC(=O)c1ccc(C)cc1`: the inhibition was 0.13%.
The same measure for `Cc1ccc(-c2nnc(SCC(=O)Nc3ccc(Oc4ccccc4)cc3)n2Cc2ccco2)cc1`: 9.36% (active); for `COc1cccc(NC(=O)C2c3cc(OC)c(OC)cc3C(=O)N(C)C2c2cccnc2)c1` (centres undefined): 1.58%.
On to `COc1ccc(N2CCN(CCNS(=O)(=O)c3ccc(Cl)s3)CC2)cc1`, for which the inhibition is -0.88%.
For the molecule `O=C(Nc1nc2ccc(Cl)cc2s1)c1cc(-c2ccc(Cl)cc2)nc2ccccc12`, the inhibition was -5.76%.
In the case of `O=C(c1ccncc1)N1CC[C@H]2[C@H](CCCN2Cc2ccc(F)cc2)C1`, the inhibition is 1.14%.
Take `CCOC(=O)[C@]12CCCCC/C=C\1N(Cc1ccc(OC)cc1)C(=O)[C@H]2CC(=O)N1CCOCC1`: the inhibition is -0.25%.
Consider `C#CCN(C[C@H]1[C@H](OC(=O)NC2CCCC2)[C@H](OC(=O)NC2CCCC2)C[C@H]2C(=O)N(c3ccccc3)C(=O)[C@@H]12)S(=O)(=O)c1ccc(C)cc1`, for which the inhibition is 9.64% (active).
With `COc1ccc(CC(=O)c2ccc(O)cc2O)cc1OC`, the inhibition is 9.65% (active).
Turning to `C[C@H]1CN(c2ccc(Br)cc2)C(=O)[C@@H]1CC(=O)Nc1ccc(Br)cc1`, the inhibition was -0.38%.
In the case of `CCN1C(=O)[C@H]2[C@@H](c3ccc(C)cc3)N3C(=O)N(c4cccc(Br)c4)C(=O)[C@@]3(CC)[C@H]2C1=O`, the inhibition is 1.14%.
Regarding `Cc1ccc(Cn2cc(CN3[C@@H](C)COc4cc(Br)ccc4S3(=O)=O)nn2)cc1`, the inhibition was -2.3%.
As to `COc1ccc(NS(=O)(=O)c2ccc(C)c(C(=O)NCC(c3cccs3)N3CCOCC3)c2)cc1` (centres undefined), the inhibition is -1.97%.
For `CCCCN1CCN(C(=O)c2ccc3c(c2)NC(=O)C(C)(C)O3)CC1`, the inhibition is 1.41%.
Under `COc1ccc(C(=O)C2CCCN(S(=O)(=O)c3cccc(C)c3)C2)c(C)c1` (centres undefined) stands 12.6% (active); under `CCOC(=O)c1c(S(=O)(=O)Nc2cccc(Cl)c2)c(C)n(C)c1C`, -9.22%; under `Nc1[nH]c(/C=C2/CCCCC2n2[nH]c(=O)n(-c3ccccc3)c2=O)c(Cc2ccccc2)[n+]1Cc1ccccc1` (centres undefined), -3.48%.
For `COc1ccc(C(=O)Nc2ccc(C3(C#N)CCCC3)cc2)cc1OC`, the inhibition was 8.73% (active).
Under `CCCOc1ccc(Oc2c(Cl)cnn(Cc3cccc4ccccc34)c2=O)cc1` stands -6.8%.
Turning to `COc1ccccc1C(=O)CSc1nnc(-c2ccccn2)n1-c1ccccc1`, the inhibition was -0.51%.
In the case of `CCOC(=O)C(=O)N(Cc1ccccc1)c1ccccc1C(=O)Nc1cc(OC)ccc1OC`, the inhibition was 4.35%.
`CCN1C(=O)C(=O)N(CC(=O)Nc2cc(C)ccc2C)C1=O`: the inhibition is -0.07%.
Turning to `CCCCC(=O)NNC(=S)NC(=O)C(c1ccccc1)c1ccccc1`, the inhibition is 1.95%.
Take `C=CCn1c(SCC(=O)Nc2ccc(NC(C)=O)cc2)nc2sc(C)c(C)c2c1=O`: the inhibition was -2.65%.
The same measure for `CC1CCN(c2ccc(C(=O)O)cc2NS(=O)(=O)c2ccc(Br)s2)CC1`: -2.39%; for `C#CCN(C[C@@H]1[C@@H](OC(=O)NC2CC2)[C@@H](OC(=O)NC2CC2)Cn2c(=O)ccc(=O)n21)S(=O)(=O)c1ccc(C)cc1`: -1.79%; for `C[C@]12c3[nH]c4ccc(Cl)cc4c3CCN1C(=O)[C@@H](CC(=O)NCCCn1ccnc1)C[C@@H]2C(=O)N1CCOCC1`: 4.49%.
Under `Cc1ccc(S(=O)(=O)N2CCN(C(=O)COC(=O)CNC(=O)c3ccc(C(C)(C)C)cc3)CC2)c(C)c1` stands -2.11%; under `CN(C)c1ccc(NC(=O)NC2CCCCN(Cc3ccc(Cl)cc3)C2=O)cc1` (centres undefined), 8.69% (active); under `C=CCN1[C@H](CC(C)C)COc2cccc(N3CCCC3)c2S1(=O)=O`, -8.01%.
Under `COC(=O)[C@]12C[C@H](CC(=O)N3CCOCC3)C(=O)N(Cc3ccc(Cl)cc3Cl)C1=C[C@H](C(C)C)O[C@@H]2C1CC1` stands -2%.
With `COc1ccc(-c2cc(-c3nnc(SCC(=O)Nc4cccc5ccccc45)n3N)[nH]n2)cc1`, the inhibition is -3.93%.
Consider `CCN1C(=O)[C@H]2[C@@H](c3ccc(-c4ccc(OC)cc4)cc3)N[C@@](Cc3ccccc3)(C(=O)OC)[C@H]2C1=O`, for which the inhibition is -1.71%.
In the case of `N#C/C(=C/c1ccc(N2CCCCC2)o1)C(=O)NCCc1c[nH]c2ccccc12`, the inhibition was 15.4% (active).
With `COc1ccc(Cl)cc1C=CC=NNC(=O)c1ccncc1`, the inhibition is -4.19%.
Turning to `Cc1ccccc1NC(=O)Cn1nnc(-c2ccccc2F)n1`, the inhibition was 1.5%.
For `COC(=O)C1CN(CCc2ccccc2)CCS(=O)(=O)N1Cc1ccc(F)cc1` (centres undefined), the inhibition was -9.15%.
Consider `CC(=O)c1cc(-c2ccc3ccccc3c2)c(=O)n2c1CCC2`, for which the inhibition is -8.84%.
Take `COC(=O)[C@]12C[C@H](CC(=O)NCC34CC5CC(CC(C5)C3)C4)C(=O)N(Cc3ccc(Cl)cc3Cl)C1=C[C@H](COCc1ccccc1)O[C@@H]2C`: the inhibition was -3.09%.
The same measure for `CC(=O)Nc1ccc(S(=O)(=O)N2CCN(CCCOc3cc(C)ccc3C)CC2)cc1`: 9.18% (active).
The same measure for `COc1cc(NC(=O)C2CCCN(S(=O)(=O)c3ccc(C(C)(C)C)cc3)C2)cc(OC)c1` (centres undefined): 3.29%; for `CNC(=S)N/N=C/c1ccc(OCc2ccccc2)c(Br)c1`: -1.43%; for `C[C@H](C(=O)N(C)c1ccccc1)[C@@H](O)c1ccc2ccccc2c1`: -5.59%.
`C=CC[C@@H](CC(=O)N[C@H](CO)Cc1ccccc1)C(=O)N[C@@H](COC(=O)[C@@H](CC=C)Cc1ccc(F)cc1)Cc1c[nH]c2ccccc12`: the inhibition was -0.68%.
The same measure for `CN(C)CC(=O)N[C@@H]1C[C@@H]2O[C@H](CO)CC[C@@H]2O[C@@H]1CCc1ccc(C#Cc2ccccc2)cc1`: 3.01%.
Under `CN(C)S(=O)(=O)c1cccc(NC(=O)COC(=O)C2(c3ccccc3F)CCCC2)c1` stands 14.4% (active); under `CCCNC(=O)C1CC(=O)N(c2ccc(OCc3ccccc3)cc2)C1` (centres undefined), -1.62%.
Consider `COc1ccc(-n2c(SCC(=O)Nc3ccccc3-c3ccccc3)nnc2-c2cccnc2)cc1`, for which the inhibition is -1.39%.
For `C=C(C)C#CC(Cc1ccccc1)N(CC1CC1)/C(N)=N/C(=O)OCc1ccccc1` (centres undefined), the inhibition was -26.4%.
For `COC(=O)[C@]12C[C@H](CC(=O)N3CCOCC3)C(=O)N(Cc3ccc(Cl)cc3Cl)C1=C[C@H](COCc1ccccc1)O[C@@H]2C`, the inhibition is 0.56%.
As for `CCOc1ccc(Nc2nc(Cc3nnc(SCC(=O)c4ccc(C)cc4)o3)cs2)cc1`, the inhibition was 13.7% (active).
Consider `COc1ccc(-c2ccc(CN3C(CC(C)C)C(=O)N(Cc4cn(CC5CCCCC5)nn4)CCS3(=O)=O)cc2)cc1` (centres undefined), for which the inhibition is 9.87% (active).
The same measure for `CC(c1c[nH]c2ccccc12)c1c(-c2ccccc2)n(C)c2ccccc12` (centres undefined): -2.38%; for `CCn1c(SCC(=O)N/N=C/c2ccccc2OCC(=O)O)nnc1-c1ccc(C(C)(C)C)cc1`: -1.28%.
For the molecule `C=C(C)C1CC23C(=O)C4(C(=O)c5ccccc5)C[C@@]5(C)CCC(CC2C1(C)C)(C4=O)C35OC` (some centres undefined), the inhibition was -2.35%.
Under `CCCn1nc(C(=O)NNC(=O)CSCC(=O)Nc2cc(C)on2)c2ccccc2c1=O` stands 11.3% (active); under `CN(C)S(=O)(=O)c1cccc(C(=O)N/N=C\c2ccco2)c1`, 1.33%.
For `O=C(Nc1cc(Cl)cc(Cl)c1)OCCN1CCCC12CCC(c1ccccc1)CC2` (centres undefined), the inhibition is 1.56%.
As to `CC(NCc1ccco1)C(=O)N1CCCCC1` (centres undefined), the inhibition was 0.39%.
For `COc1ccc(/C=C/C(=O)OCC(=O)N2CCN(S(=O)(=O)c3ccc(C)cc3C)CC2)cc1OC`, the inhibition was -6.61%.
The same measure for `COc1cccc(CSc2nnc(-c3cccnc3)n2Cc2ccccc2)c1`: -1.8%.
As for `O=C(CCNS(=O)(=O)c1ccccc1C(F)(F)F)NCc1ccc2c(c1)OCO2`, the inhibition was -0.25%.
Under `N/C(Cc1ccc([N+](=O)[O-])cc1)=N\OC(=O)C1CCCCC1` stands -3.25%; under `Cc1cccc(N2C(=O)N3[C@H](c4ccc(F)cc4)[C@@H]4C(=O)N(C5CCCCC5)C(=O)[C@@H]4[C@]3(Cc3ccccc3)C2=O)c1`, 1.18%; under `CCCC[C@H](C(=O)N(CC)c1ccccc1)[C@@H](O)c1ccc2ccccc2c1`, 4.5%.
For `Cc1ccc(C)c(NC(=S)NNC(=S)Nc2ccc(C(C)C)cc2)c1`, the inhibition is 11% (active).

For orientation: inhibition means the relative decrease from the control value, in per cent.
